The campaign covered roughly 4,100 compounds. About 1,600 (39%) were called active. Roughly 25% stayed inconclusive and do not appear here. Calls come from the whole dose curve; as a rule, active = well fitted inhibition curve with a large enough effect; inconclusive = small, poorly fitted or top-dose-only effect; inactive = no such curve, though single readings can be large or run the other way. The list shows a part of the results. Where a call stands in place of a potency, no number is given.
Potency is the fitted concentration of half-maximal effect.

This test is described as follows: qHTS Validation assay for Inhibitors of Plasmodium falciparum Dd2 growth in vitro. Note: nearly all actives have a fitted effect of over 70% in size. As to conditions: P. falciparum Dd2 in RBCs, SYBR Green growth, 72 h; series mostly up to 28.7 µM. In a few lines:
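P. falciparum Dd2-infected red blood cells (2.5% hematocrit, 0.3% parasitemia) grown 72 h at 37 °C under 5% O2 with compounds in a titration, 29 uM to 0.5 nM final. Growth read as SYBR Green-1 fluorescence after ~16 h lysis; artesunate 300 nM as positive control.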
On the technique in general: In qHTS, concentration-response curves come from the screen itself.
With `CCCCOc1cccc(C(=O)N(Cc2ccc(Br)o2)C2CCS(=O)(=O)C2)c1` (stereo not drawn), the Potency result was “inactive”.

Turning to `CCn1cc(C(=O)N2CCN(c3ccc(OC)cc3)CC2)c(=O)c2cc(S(=O)(=O)N3CCOCC3)ccc21`, the Potency entry is “inactive”.

As to `CCCN(CC1CCOC1)S(=O)(=O)c1ccc(C)c(C)c1` (stereo not drawn), the Potency entry was “inactive”.

Turning to `O=C(Cn1ccn2nc3c(c2c1=O)CCCCC3)NCc1ccccc1Cl`, the Potency result was “inactive”.

Regarding `Cc1ccsc1C(=O)NCc1nnc2ccc(-c3ccc(Cl)cc3)nn12`, the Potency entry is “inactive”.

Consider `CC1CC(C)CN(C(=O)CCNC(=O)c2ccccc2Cl)C1` (stereo not drawn), for which the Potency entry was “inactive”.

For `Cc1c(CN2CCN(CC(C)(C)C)C(CCO)C2)[nH]c2ccccc12` (stereo not drawn), the Potency was 9.44 µM (active).

Consider `Cc1cc(NC(=O)CSc2nc3c(c(=O)n2Cc2ccccc2)SC(C)C3)no1` (stereo not drawn), for which the Potency entry is “inactive”.

As for `CN1CCN(c2ccc(-c3cccc(N)c3)nn2)CC1`, the Potency result was “inactive”.

On to `CCc1cccc(NC(=O)c2ccc3c(c2)N(C)C2CCCCN2C3=O)c1` (stereo not drawn), for which the Potency entry was “inactive”.

`CCCNCC(O)COc1ccccc1C(=O)CCc1ccccc1` (stereo not drawn): the Potency was 0.842 µM (active).

On to `CCOc1ccc(CCNC(=O)c2ccc3c(c2)N(Cc2ccccc2F)C(=O)c2ccccc2S3=O)cc1OCC` (stereo not drawn), for which the Potency was 10.6 µM (active).

Take `Cc1nn(-c2ccccc2)nc1C(=O)Oc1cc(C(F)(F)F)nn1-c1ccccc1`: the Potency entry was “inactive”.

As for `CCCC(C)C(=O)Nc1ncc(S(=O)(=O)c2ccc([N+](=O)[O-])cc2)s1` (stereo not drawn), the Potency is 5.96 µM (active).

On to `CCOCCCNC(=O)CN1C(=O)c2c(c3ccccc3n2C)C1c1ccc(OC)cc1` (stereo not drawn), for which the Potency result is “inactive”.

Take `CN(C)CCN1C(=O)c2oc3ccc(Cl)cc3c(=O)c2C1c1cccc(Br)c1` (stereo not drawn): the Potency was 0.531 µM (active).

For the compound `COc1ccc(-c2cnc([C@@H]3COCCN3Cc3ccccc3O)[nH]2)cc1`, the Potency is 17.2 µM (active).

Turning to `CN1C[C@@H](NC(=O)CC(C)(C)C)C[C@H]1c1nc(-c2ccc(OC(F)(F)F)cc2)no1`, the Potency result was “inactive”.

For `CCOc1ccccc1C(=O)N1CCN(C(=O)c2nnn3c2COC(c2ccccc2)C3)CC1` (stereo not drawn), the Potency is 16.8 µM (active).

Regarding `COc1ccc(C(=O)c2nccc3cc(OC)c(OC)cc23)cc1OC`, the Potency entry was “inactive”.

As for `COc1cc2c(C(=O)N3CCN(c4cc(Cl)ccc4C)CC3)cn(CC(C)C)c(=O)c2cc1OC`, the Potency was 15 µM (active).

On to `CCCN1CCc2c(sc3nc(SC)n(-c4ccccc4)c(=O)c23)C1`, for which the Potency is 2.66 µM (active).

In the case of `NC1=NC[C@@H](Cc2ccc(O)cc2)N1CCCCC1CCCCC1`, the Potency was 4.73 µM (active).

`CC(C)Sc1nc2sc3c(c2c(=O)n1Cc1ccccc1)CCCC3`: the Potency result was “inactive”.

On to `COc1cccc(NC(=O)c2ccc(NCCCN3CCC(C)CC3)c([N+](=O)[O-])c2)c1`, for which the Potency is 7.5 µM (active).

For `COc1ccccc1Oc1ncccc1CNCc1c(F)cccc1Cl`, the Potency entry is “inactive”.

Regarding `COCCN1C(=O)c2ccccc2C(C(=O)Nc2nc3ccccc3[nH]2)C12CCCCC2` (stereo not drawn), the Potency was 4.73 µM (active).

On to `CCc1noc(-c2cccn3c(CNC(=O)Cc4ccc(Cl)cc4)nnc23)n1`, for which the Potency entry is “inactive”.

`O=C1COCC2(CN(Cc3ccsc3)C2)CN1Cc1cccc(OC(F)(F)F)c1`: the Potency is 17.2 µM (active).

In the case of `CN(C)c1cccc(Nc2cc3c(cn2)CN(Cc2ccccc2)CCN3)c1`, the Potency was 13.7 µM (active).

Consider `CN(C)CC(CCC(CN(C)C)C(O)(c1ccccc1)c1ccccc1)C(O)(c1ccccc1)c1ccccc1` (stereo not drawn), for which the Potency was 2.11 µM (active).

On to `CC(=O)c1c(N2CCN(C)CC2)[nH]c(-c2ccccc2)nc1=S`, for which the Potency is 5.96 µM (active).

On to `COc1ccccc1-c1nnc2sc(COc3ccc(F)cc3)nn12`, for which the Potency result is “inactive”.

Turning to `O=C(Nc1ccc2oc(-c3cccc(F)c3)nc2c1)c1ccc2ccccc2c1`, the Potency result is “inactive”.

Take `C/C(=N\Nc1ncnc2sc(C)c(C)c12)c1ccccn1`: the Potency was 1.33 µM (active).

Turning to `CCC(=O)O[C@]1(C(=O)CCl)[C@@H](C)C[C@H]2[C@@H]3C[C@H](F)C4=CC(=O)C=C[C@]4(C)[C@@]3(F)[C@@H](O)C[C@@]21C`, the Potency is 10.6 µM (active).

On to `CCOC(=O)c1c(S(=O)(=O)N2CCCC(C(=O)N3CCN(c4cc(C)ccc4C)CC3)C2)c(C)n(C)c1C` (stereo not drawn), for which the Potency is 1.5 µM (active).

Regarding `CCOC(=O)C1CCN(C(=O)CSc2nc(N)cc(=O)[nH]2)CC1`, the Potency result was “inactive”.

Regarding `COc1ccc2[nH]c3c(c2c1)CCNC31CCN(C(=O)C(C)(C)C)CC1`, the Potency entry was “inactive”.

On to `Fc1cc(F)cc(Cc2nc3nccc(-c4cccs4)n3n2)c1`, for which the Potency result was “inactive”.

With `O=C(CCn1c(=O)c2cccn2c2cccnc21)NCc1ccc(F)cc1`, the Potency result is “inactive”.

On to `c1ccc(-c2nc(N3CCCCCC3)c3ccccc3n2)nc1`, for which the Potency is 1.68 µM (active).

As for `O=C1COc2ccc(-c3ccc(Cl)cc3)nc2CN1Cc1ccccc1`, the Potency result is “inactive”.

Consider `CC(=O)Nc1cc[n+](C(C)C(=O)c2ccc(Br)cc2)cc1` (stereo not drawn), for which the Potency result was “inactive”.

In the case of `COC[C@H]1CCCN1[C@@H]1[C@H](O)[C@H](CO)O[C@@H]1CN(Cc1cccc(Cl)c1)Cc1cccc(Cl)c1`, the Potency was 10.6 µM (active).

As for `Cc1ccc(-c2nc(C)c(C(=O)O)s2)cc1`, the Potency entry is “inactive”.

Take `COc1cccc(-c2noc(CCCc3nc(-c4cccnn4)no3)n2)c1`: the Potency result is “inactive”.

In the case of `CN1c2cc(C(=O)Nc3ccc(S(N)(=O)=O)cc3)ccc2C(=O)N2CCCCC21` (stereo not drawn), the Potency entry is “inactive”.

For `Cn1nc(-c2nncn2CC2CC2)c2c1CCN(C(=O)c1[nH]nc3c1COc1ccccc1-3)C2`, the Potency result was “inactive”.

Take `C/C(=N\OCc1cccc(C(=O)O)c1)c1ccc(Cl)cc1`: the Potency entry was “inactive”.

`COC(CSc1nc(N)c2c3c(sc2n1)CN(C)CC3)OC`: the Potency result was “inactive”.

Regarding `COc1ccc(-c2cc(C(F)(F)F)nc(SCCC(=O)Nc3cc(C)ccc3O)n2)cc1`, the Potency is 1.88 µM (active).

Take `CNC(=O)CCn1ncc2cc(OCc3ccccc3-c3ccccc3OC)ccc21`: the Potency was 15.3 µM (active).

Regarding `CCOc1ccc(-c2cc3c(=O)n(CCNC(=O)c4ccc(C#N)cc4)ccn3n2)cc1`, the Potency result was “inactive”.

Consider `CCNC(=O)N1CC[C@H]2CC(=O)N([C@H](C(N)=O)C(C)C)CC[C@H]2C1`, for which the Potency result was “inactive”.

On to `O=C(COC(=O)c1cccc(Br)c1)NCCNC(=O)COC(=O)c1cccc(Br)c1`, for which the Potency entry is “inactive”.

As for `CC1(CNc2ccccc2)COc2ccc(C(=O)NCc3cccs3)cc2N1` (stereo not drawn), the Potency result is “inactive”.

As to `CCc1ccc(Oc2c(C(F)(F)F)oc3c(CN4CCN(C)CC4)c(O)ccc3c2=O)cc1`, the Potency was 0.75 µM (active).

Take `Cc1ccc(C)c(C(=O)Nc2ccncc2)c1`: the Potency entry is “inactive”.

In the case of `COc1ccc2c(CNCc3ccccc3OC)c(C(=O)O)n(Cc3ccc(F)cc3Cl)c2c1`, the Potency was 15 µM (active).

With `CN1c2cc(C(=O)Nc3ccc(F)cc3)ccc2C(=O)N2CCCCC21` (stereo not drawn), the Potency result is “inactive”.

For `CCc1cc(C(=O)c2ccccc2)c(N)s1`, the Potency entry is “inactive”.

On to `CCOC(=O)Cn1c(=O)oc2cc(S(=O)(=O)N3CCCC(C)C3)ccc21` (stereo not drawn), for which the Potency entry is “inactive”.

For `Cc1noc(-c2ccn3c(CNC(=O)c4ccccc4Cl)nnc3c2)n1`, the Potency entry is “inactive”.

Turning to `Cn1c2ccc(F)cc2c2nnc(SCCN3CCCCC3)nc21`, the Potency is 15 µM (active).

For `Cn1cnc(S(=O)(=O)N2CCCC(Cc3noc(-c4cccnc4)n3)C2)c1` (stereo not drawn), the Potency entry was “inactive”.

Take `Cc1noc(C)c1CCC(=O)NC1CCc2nn(CC3CC3)c(=O)n2CC1` (stereo not drawn): the Potency result is “inactive”.

As to `CC(C)c1noc(-c2cccn3c(CNC(=O)COc4ccc(F)cc4)nnc23)n1`, the Potency result is “inactive”.

For `CCn1c(SCC(=O)NCCc2ccccc2)nc2sc3c(c2c1=O)CCN(C)C3`, the Potency is 5.31 µM (active).

Turning to `COc1cc(NC(=O)c2ccc(N)nc2)cc(C(=O)Nc2cccc(C(F)(F)F)c2)c1`, the Potency is 5.31 µM (active).

With `CN1CCN(c2cc(=O)c3ccnc(N4CCOCC4)c3o2)CC1`, the Potency result was “inactive”.

For the compound `O=C(CCl)Nc1cccc(-c2cnc3ccccc3n2)c1`, the Potency is 6.68 µM (active).

On to `Cc1noc(C)c1S(=O)(=O)N1CCCN(Cc2ccncc2)C(c2ccccc2)CC(=O)NCC1` (stereo not drawn), for which the Potency was 7.5 µM (active).

In the case of `CCN(C(=O)Cn1nc2c3cc(F)ccc3n(Cc3cccc(C)c3)cc-2c1=O)c1cccc(C)c1`, the Potency entry was “inactive”.

With `Cc1ccc(S(=O)(=O)Nc2cc(C)cn(Cc3ccc(F)cc3)c2=O)cc1`, the Potency entry was “inactive”.

Turning to `Cc1cccc(-c2cc(C3CCN(S(=O)(=O)c4cccc(C#N)c4)CC3)[nH]n2)c1`, the Potency was 15 µM (active).

Regarding `COc1ccc(-c2cc(C(=O)Nc3cc(OC)cc(C(=O)Nc4cccc(C(F)(F)F)c4)c3)[nH]n2)cc1`, the Potency was 5.31 µM (active).

Turning to `CN1CCCCCC(O)c2cc(C(=O)N3CCN(Cc4ccccc4)CC3)ccc21` (stereo not drawn), the Potency entry is “inactive”.

As to `Cc1ccc(-c2nc3ccccc3c(=O)n2O)cc1`, the Potency result was “inactive”.

In the case of `CCOCCc1nnc(NC(=O)C(=O)c2cc(C)n(-c3ccc(C)c(C)c3)c2C)s1`, the Potency result was “inactive”.

As to `COc1ccccc1-c1nnc(C2CCN(C(=O)c3ccc(Cl)cc3)CC2)o1`, the Potency entry is “inactive”.

`CC1(C)C(=O)N(CC2CCOCC2)[C@H]2CN(Cc3ccccc3O)C[C@H]2[S+]1(=O)[O-]`: the Potency entry is “inactive”.

Regarding `COc1ccc(Nc2ccccc2NC(=O)c2ccccc2Br)cc1`, the Potency is 5.96 µM (active).

For `COc1cc2c(cc1OC)C(c1ccccc1N)=NCC2`, the Potency entry was “inactive”.

For `COc1ccccc1CCNC(=O)c1cccn1-c1nnc(N2CCCCC2)s1`, the Potency result was “inactive”.

As for `CCC(=O)C1=C(c2ccccc2)N(C(=O)CC)n2c(nnc2-c2ccccc2)S1`, the Potency was 5.96 µM (active).

Consider `CCN(CC)CCNC(=O)c1ccc(NC(=O)c2cc(-c3ccncc3)nc3ccccc23)cc1`, for which the Potency entry was “inactive”.

With `Cc1noc(-c2cccn3c(CNC(=O)c4cccc(N(C)C)c4)nnc23)n1`, the Potency result is “inactive”.

`COc1ccc2nc(N(Cc3cccnc3)C(=O)CCc3ccccc3)sc2c1`: the Potency was 6.68 µM (active).

Turning to `COc1ccc2nc(C[C@@H]3C[C@@H](C(C)C)[C@H](CNCc4ccccn4)C=C3C)[nH]c2c1`, the Potency is 0.769 µM (active).

Regarding `COCCCNC(=O)c1ccc2c(c1)CC(=O)N2Cc1ccccc1`, the Potency entry is “inactive”.

As to `Cc1cc([N+](=O)[O-])ccc1NC(=O)COc1nsnc1N1CCOCC1`, the Potency is 6.68 µM (active).

Regarding `N=c1c2c(n(Cc3ccc(F)cc3)c3c1CCC3)CCCC2`, the Potency was 2.99 µM (active).

The record behind these values is PubChem BioAssay AID1347416 (National Center for Advancing Translational Sciences (NCATS), 2020).
